Molecules are shown by their SMILES. Inconclusive results are not listed. A number with no mark means an inactive call. The call rests on the fitted dose curve; in most records, active means well fitted inhibition curve with a large enough effect; inconclusive means small, poorly fitted or top-dose-only effect; inactive means flat fitted curve, though single readings scatter.
On the % scale 0 is the no-effect control and ±100 the full control effect.

One experiment in a line: Drug repurposing screens with cells derived from glioblastoma tumor samples (AID 1345199). Further: nearly all actives have a fitted effect of over 40% in size. Particulars: GBM patient neurospheres viability, ATP luminescence, 48 h; at 46 µM (top of the series); tumour line A. The procedure, abridged:
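Four patient lines of CD133+ GBM neurospheres were screened at several concentrations; hits were retested in those lines plus three slower-growing GBM lines, using 48-hour treatment and ATP-based viability.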
As for `Cc1cc2nc3c(=O)[nH]c(=O)nc-3n(C[C@H](O)[C@H](O)[C@H](O)COP(=O)(O)OP(=O)(O)OC[C@H]3O[C@@H](n4cnc5c(N)ncnc54)[C@H](O)[C@@H]3O)c2cc1C`, the activity, negative = cell killing was -9.49%.

`CC(C)(Oc1ccc(C2CCCc3ccccc32)cc1)C(=O)O` (stereo not drawn): the activity, negative = cell killing is -21.9%.

Regarding `Cc1ccc(S(=O)(=O)NCl)cc1`, the activity, negative = cell killing was -22.9%.

Regarding `O=C1c2ccccc2C(=O)C1c1ccc(F)cc1`, the activity, negative = cell killing is -45.8%.

Consider `OCc1ccccc1`, for which the activity, negative = cell killing was -25.4%.

Regarding `CNC(=O)OCc1cccc(COC(=O)NC)n1`, the activity, negative = cell killing was -25.4%.

Turning to `NCCN`, the activity, negative = cell killing was -28.2%.

With `CCC(Cc1c(I)cc(I)c(O)c1I)C(=O)O` (stereo not drawn), the activity, negative = cell killing is -17.6%.

On to `CCCCCCCCCCCCCCCCCC(=O)OCC(C)O` (stereo not drawn), for which the activity, negative = cell killing was -14.9%.

Regarding `OCl`, the activity, negative = cell killing is -24.4%.

On to `C[C@H](CCC(=O)O)[C@H]1CC[C@H]2[C@@H]3[C@H](O)C[C@@H]4C[C@H](O)CC[C@]4(C)[C@H]3C[C@H](O)[C@]12C`, for which the activity, negative = cell killing is -16.5%.

Take `NC(N)=O`: the activity, negative = cell killing was -23.3%.

Consider `CC(C)(COP(=O)(O)OP(=O)(O)OC[C@H]1O[C@@H](n2cnc3c(N)ncnc32)[C@H](O)[C@@H]1OP(=O)(O)O)C(O)C(=O)NCCC(=O)NCCS` (stereo partly drawn), for which the activity, negative = cell killing was -28.8%.

`COC(=O)c1ccccc1O`: the activity, negative = cell killing was -21.5%.

Consider `O=[N+]([O-])O[C@@H]1CO[C@H]2[C@@H]1OC[C@@H]2O`, for which the activity, negative = cell killing was -36.5%.

Turning to `CCCCC`, the activity, negative = cell killing was -21.1%.

The same experiment, now with this note: GBM patient neurospheres viability, ATP luminescence, 48 h; at 46.1 µM (top of the series); tumour line C.
For `C=CC[N+]1([C@H]2C[C@H]3[C@@H]4CC[C@H]5C[C@H](O)[C@@H](N6CCOCC6)C[C@]5(C)[C@H]4CC[C@]3(C)[C@H]2OC(C)=O)CCCC1`, the activity, negative = cell killing was -21.7%.

In the case of `CC1CCC(NC(=O)N(CCCl)N=O)CC1` (stereo not drawn), the activity, negative = cell killing was -19.7%.

Consider `CO[C@H]1O[C@@H]2O[C@@]3(C)CC[C@H]4[C@H](C)CC[C@@H]([C@H]1C)[C@@]24OO3`, for which the activity, negative = cell killing is -10.2%.

For the molecule `Cc1ccc(S(=O)(=O)NCl)cc1`, the activity, negative = cell killing was -11.3%.

As for `CCOC(=O)Cc1ccc(-c2ccccc2)cc1`, the activity, negative = cell killing was 36.2%.

As to `CC(C)C1=CC2=CC[C@@H]3[C@](C)(CCC[C@@]3(C)C(=O)O)[C@H]2CC1`, the activity, negative = cell killing was -9.17%.

Take `CC(C)CCCCCCc1ccc(O)cc1`: the activity, negative = cell killing was -24.2%.

Turning to `CCc1ccc(S(=O)(=O)O)cc1`, the activity, negative = cell killing was -22.1%.

As for `CCOC(=O)[C@H](CS)NCCN[C@@H](CS)C(=O)OCC`, the activity, negative = cell killing was -15.5%.

With `OCc1ccccc1`, the activity, negative = cell killing was 15.3%.

With `O=C1N=C2SCCN2C(=O)C1Cc1ccc(Cl)cc1` (stereo not drawn), the activity, negative = cell killing is -2.54%.

As to `O=P(O)(O)OP(=O)(O)OP(=O)(O)O`, the activity, negative = cell killing was -5.26%.

`O=C(O)CCCC/C=C(\c1ccccc1)c1cccnc1`: the activity, negative = cell killing is -17.1%.

In the case of `Cc1cccc(C)c1NC(=O)NC1=CCCN1C`, the activity, negative = cell killing is 0.0506%.

Regarding `CC(C)CN(C[C@@H](OP(=O)(O)O)[C@H](Cc1ccccc1)NC(=O)O[C@H]1CCOC1)S(=O)(=O)c1ccc(N)cc1`, the activity, negative = cell killing was -18.7%.

As for `O=C(O)c1ccc(OCCn2ccnc2)cc1`, the activity, negative = cell killing was -11.9%.

Consider `NCCN`, for which the activity, negative = cell killing is 1.75%.

As to `FC(F)(F)C(F)(F)C(F)(F)C(F)(F)C(F)(F)C(F)(F)F`, the activity, negative = cell killing was -26.4%.

`C[C@@H]1C[C@H]2[C@@H]3C[C@H](F)C4=CC(=O)C=C[C@]4(C)[C@@]3(Cl)[C@@H](O)C[C@]2(C)[C@H]1C(=O)COC(=O)C(C)(C)C`: the activity, negative = cell killing was -26.7%.

Regarding `OCl`, the activity, negative = cell killing was -3.94%.

For `C[C@H](CCC(=O)O)[C@H]1CC[C@H]2[C@@H]3[C@H](O)C[C@@H]4C[C@H](O)CC[C@]4(C)[C@H]3C[C@H](O)[C@]12C`, the activity, negative = cell killing was -12.6%.

Take `S=C1SCN(Cc2ccccc2)CN1Cc1ccccc1`: the activity, negative = cell killing is -9.54%.

On to `CC[C@H]1OC(=O)[C@H](C)[C@@H](O[C@H]2C[C@@](C)(OC)[C@@H](O)[C@H](C)O2)C(C)[C@@H](O[C@@H]2O[C@H](C)C[C@H](N(C)C)[C@@H]2O)[C@](C)(OC)C[C@@H](C)C(=O)[C@H](C)[C@@H](O)[C@]1(C)O` (stereo partly drawn), for which the activity, negative = cell killing was 2.27%.

For the molecule `NC(N)=O`, the activity, negative = cell killing is 7.05%.

Regarding `N=C(N)c1ccc(/C=C/c2ccc(C(=N)N)cc2O)cc1`, the activity, negative = cell killing was -14.7%.

As for `CC(C)Cc1ccc([C@@H](C)C(=O)NS(C)(=O)=O)cc1`, the activity, negative = cell killing is -23.4%.

With `COC(=O)c1ccccc1O`, the activity, negative = cell killing was 12.1%.

The record behind these values is PubChem BioAssay (NCATS).
